Common to all, as to details: concentration: 1 μM, replicates: in singlicate; n = 1
The test system of test [1] is AAK1.
Test [2] concerns ABL1-nonphosphorylated.
The test system of test [3] is ABL1-phosphorylated.
The subject of test [4] is ABL2.
Test [5] has as its system ACVR1B.
Test [6] has as its system ACVR1.
Test [7] concerns ACVR2A.
Test [8] concerns ACVR2B.
For test [9], the system named is ACVRL1.
Test [10] deals with T1, ADCK3.
T1 construct: gene CABC1

The values that follow come from article PMC5540273 (PLoS ONE, 2017).

Each structure is given as a SMILES string.
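Further: KINOMEscan kinase panel screen.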

`Cn1cc(-c2ccc3c(c2)CCN3C(=O)Cc2cc(F)cc(C(F)(F)F)c2)c2c(N)ncnc21` [GSK2635225]: the “%Inh” value in test [1] came to 10%; in [2], 78%; in [3], 15%; in [4] it was 40%; in test [5] it was 0%; in [6], 0%. The “%Inh” value in test [7] turned out to be 0%; in [8], 12%; in test [9], 0%; in test [10] it was 17%.
As to `Cn1cc(-c2cnc(N)c3c(-c4ccc5c(c4)CCN5C(=O)Cc4ccccc4)csc23)cn1` [GSK2593074], the “%Inh” value was 0% in test [1]; 99.7% in [2]; 89% in test [3]; 81% in [4]; 9% in test [5]; 7% in [6]. For the same compound, the “%Inh” value in test [7] amounted to 0%; in test [8], 0%; in test [9], 0%; in test [10] it was 7%.
In the case of `Fc1cc(Cl)ccc1Nc1ccnc2cc(-c3ccc(CN4CCSCC4)o3)ccc12` [GW560106], the “%Inh” value in test [1] was determined as 4%; in test [2], 95.9%; in test [3], 98.7%; in [4], 89%; in test [5], 21%; in [6], 84%. Besides, the “%Inh” value in [7] was determined as 14%; in [8] it was 91%; in test [9] it was 49%; in [10] it was 3%.
Consider `CCOc1nccc(-c2c(-c3ccc(F)cc3)ncn2C2CCNCC2)n1` [SB-249175], for which the “%Inh” value in test [1] was 11%; in test [2] it was 35%; in test [3] it was 2%; in test [4], 0%; in [5], 100%; in test [6], 11%. Further, the “%Inh” value in [7] turned out to be 9%; in test [8], 0%; in test [9], 1%; in [10], 13%.
As to `CN1CCN(Cc2ccc(NC(=O)Nc3ccc(N(C)c4ccnc(Nc5ccc(CS(C)(=O)=O)cc5)n4)cc3)cc2)CC1.Cl` [GW827654], the “%Inh” value in test [1] worked out at 62%; in test [2], 100%; in test [3], 94.2%; in [4] it was 81%; in test [5], 0%; in test [6], 58%. In addition, the “%Inh” value in [7] is 0%; in test [8] it was 38%; in test [9], 57%; in test [10], 0%.
`O=C(Nc1c(F)cccc1F)c1cc(C(=O)c2ccccc2F)c[nH]1` [GSK1326180]: the “%Inh” value was 0% in test [1]; 0% in test [2]; 0% in [3]; 0% in [4]; 20% in [5]; 0% in test [6]. Moreover, the “%Inh” value is listed as 0% in test [7], 0% in test [8], 9% in test [9] and 11% in test [10].
Turning to `CSc1ccc(NC2=C(c3ccc(Cl)cc3)C(=O)NC2=O)cc1` [SB-317658], the “%Inh” value in test [1] is on record as 0%; in test [2] it was 0%; in [3], 0%; in [4], 0%; in [5], 13%; in test [6], 0%. The “%Inh” value in test [7] was 15%; in test [8] it was 0%; in test [9], 23%; in test [10], 1%.
Consider `O=C(Nc1n[nH]c2nc(-c3ccccc3O)ccc12)C1CC1` [SB-711880], for which the “%Inh” value in [1] was 17%; in [2], 68%; in test [3] it was 44%; in test [4], 55%; in [5], 0%; in [6], 0%. Also, the “%Inh” value in [7] worked out at 0%; in test [8] it was 0%; in [9] it was 0%; in [10] it was 3%.
`c1ccc(Oc2ccc(Nc3ccnc4cc(-c5ccc(CN6CCCCC6)o5)ccc34)cc2)nc1` [GW567143]: the “%Inh” value amounted to 0% in test [1]; 85% in test [2]; 24% in test [3]; 24% in test [4]; 0% in test [5]; 0% in test [6]. Besides, the “%Inh” value in test [7] was found to be 32%; in test [8], 0%; in test [9], 0%; in [10], 0%.
